# In ChEMBL document CHEMBL2218924, “A broad activity screen in support of a chemogenomic map for kinase signalling research and drug discovery” (Biochem J, 2013):
# Columns and labels:
# [1] = target: T1, Serine/threonine-protein kinase 3 (Homo sapiens) (UniProt Q13188); conditions: at 1 µM
# T1 sequence (whole entry): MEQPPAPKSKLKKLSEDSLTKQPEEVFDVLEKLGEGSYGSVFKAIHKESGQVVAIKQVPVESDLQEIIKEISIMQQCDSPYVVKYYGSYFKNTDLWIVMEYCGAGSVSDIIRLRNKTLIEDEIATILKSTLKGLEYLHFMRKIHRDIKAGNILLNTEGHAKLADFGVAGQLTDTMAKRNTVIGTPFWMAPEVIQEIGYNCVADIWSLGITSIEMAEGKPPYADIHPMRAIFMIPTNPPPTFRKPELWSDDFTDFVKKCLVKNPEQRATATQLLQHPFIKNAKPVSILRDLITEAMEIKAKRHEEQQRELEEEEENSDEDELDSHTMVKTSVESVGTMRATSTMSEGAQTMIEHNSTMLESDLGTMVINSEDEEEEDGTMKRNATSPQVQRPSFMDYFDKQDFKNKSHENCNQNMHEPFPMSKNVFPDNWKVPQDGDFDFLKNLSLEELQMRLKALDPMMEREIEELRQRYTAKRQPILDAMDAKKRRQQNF
# [2] = target: T1, Serine/threonine-protein kinase 3 (Homo sapiens); conditions: at 10 µM
# [3] = target: Serine/threonine-protein kinase 24 (Homo sapiens) (UniProt Q9Y6E0); conditions: at 1 µM
# [4] = target: Serine/threonine-protein kinase 24 (Homo sapiens) (UniProt Q9Y6E0); conditions: at 10 µM
# [5] = target: T2, Tyrosine-protein kinase Mer (Homo sapiens) (UniProt Q12866); conditions: at 1 µM
# T2 sequence (whole entry): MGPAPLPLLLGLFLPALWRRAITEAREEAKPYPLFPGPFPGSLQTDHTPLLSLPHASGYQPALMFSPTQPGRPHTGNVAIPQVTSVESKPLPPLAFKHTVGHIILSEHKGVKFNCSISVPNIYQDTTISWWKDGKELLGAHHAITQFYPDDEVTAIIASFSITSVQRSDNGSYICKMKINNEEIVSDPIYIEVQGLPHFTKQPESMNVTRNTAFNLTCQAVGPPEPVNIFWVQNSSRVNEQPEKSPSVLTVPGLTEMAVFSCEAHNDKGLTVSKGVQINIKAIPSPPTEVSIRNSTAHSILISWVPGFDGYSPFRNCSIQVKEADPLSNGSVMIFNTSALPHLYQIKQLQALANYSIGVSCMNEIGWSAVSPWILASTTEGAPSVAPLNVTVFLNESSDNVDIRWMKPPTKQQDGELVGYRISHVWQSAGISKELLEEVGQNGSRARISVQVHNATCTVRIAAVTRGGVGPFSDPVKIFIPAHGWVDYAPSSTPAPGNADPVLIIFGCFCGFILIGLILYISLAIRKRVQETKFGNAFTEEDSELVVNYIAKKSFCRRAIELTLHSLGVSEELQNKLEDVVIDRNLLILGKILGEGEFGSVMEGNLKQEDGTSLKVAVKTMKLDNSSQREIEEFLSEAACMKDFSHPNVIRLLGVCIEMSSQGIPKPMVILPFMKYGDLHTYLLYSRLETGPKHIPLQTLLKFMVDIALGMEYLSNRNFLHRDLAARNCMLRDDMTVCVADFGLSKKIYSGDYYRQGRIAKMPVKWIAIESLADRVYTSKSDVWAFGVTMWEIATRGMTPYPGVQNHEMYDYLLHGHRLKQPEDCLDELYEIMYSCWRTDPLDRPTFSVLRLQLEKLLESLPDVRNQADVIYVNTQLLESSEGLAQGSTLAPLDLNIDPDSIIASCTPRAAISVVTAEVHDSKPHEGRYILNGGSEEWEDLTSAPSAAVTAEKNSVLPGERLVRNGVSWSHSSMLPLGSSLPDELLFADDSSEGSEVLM
# [6] = target: T2, Tyrosine-protein kinase Mer (Homo sapiens); conditions: at 10 µM
# [7] = target: Hepatocyte growth factor receptor (Homo sapiens) (UniProt P08581); conditions: at 1 µM
# [8] = target: Hepatocyte growth factor receptor (Homo sapiens) (UniProt P08581); conditions: at 10 µM
# [9] = target: MAP kinase-interacting serine/threonine-protein kinase 2 (Homo sapiens) (UniProt Q9HBH9); conditions: at 1 µM
# [10] = target: MAP kinase-interacting serine/threonine-protein kinase 2 (Homo sapiens) (UniProt Q9HBH9); conditions: at 10 µM
# [11] = target: T3, Muscle, skeletal receptor tyrosine-protein kinase (Homo sapiens) (UniProt O15146); conditions: at 1 µM
# T3 sequence (whole entry): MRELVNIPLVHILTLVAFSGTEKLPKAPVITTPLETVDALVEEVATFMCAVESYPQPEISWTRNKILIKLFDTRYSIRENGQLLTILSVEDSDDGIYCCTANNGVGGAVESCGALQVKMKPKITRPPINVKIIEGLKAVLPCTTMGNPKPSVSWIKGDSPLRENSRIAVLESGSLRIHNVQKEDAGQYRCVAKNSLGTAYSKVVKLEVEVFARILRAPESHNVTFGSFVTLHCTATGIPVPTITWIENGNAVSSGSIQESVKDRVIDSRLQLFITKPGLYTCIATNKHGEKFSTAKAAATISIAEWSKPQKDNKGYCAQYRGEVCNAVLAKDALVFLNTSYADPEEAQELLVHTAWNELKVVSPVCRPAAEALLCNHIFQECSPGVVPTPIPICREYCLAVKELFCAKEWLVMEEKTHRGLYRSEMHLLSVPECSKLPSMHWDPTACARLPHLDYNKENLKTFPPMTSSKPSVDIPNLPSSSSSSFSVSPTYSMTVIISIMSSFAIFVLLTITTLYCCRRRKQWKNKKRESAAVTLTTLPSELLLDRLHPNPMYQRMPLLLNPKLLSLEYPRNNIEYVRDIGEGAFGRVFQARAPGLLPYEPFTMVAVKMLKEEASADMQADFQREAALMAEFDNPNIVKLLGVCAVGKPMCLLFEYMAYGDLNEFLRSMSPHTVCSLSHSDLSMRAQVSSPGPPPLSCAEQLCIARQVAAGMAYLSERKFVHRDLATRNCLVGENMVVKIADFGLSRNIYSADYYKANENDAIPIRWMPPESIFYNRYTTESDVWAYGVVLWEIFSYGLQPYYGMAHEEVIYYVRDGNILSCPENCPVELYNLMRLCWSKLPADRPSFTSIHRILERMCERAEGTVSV
# [12] = target: T3, Muscle, skeletal receptor tyrosine-protein kinase (Homo sapiens); conditions: at 10 µM
# [13] = target: T4, Serine/threonine-protein kinase Nek11 (Homo sapiens) (UniProt Q8NG66); conditions: at 1 µM
# T4 sequence (whole entry): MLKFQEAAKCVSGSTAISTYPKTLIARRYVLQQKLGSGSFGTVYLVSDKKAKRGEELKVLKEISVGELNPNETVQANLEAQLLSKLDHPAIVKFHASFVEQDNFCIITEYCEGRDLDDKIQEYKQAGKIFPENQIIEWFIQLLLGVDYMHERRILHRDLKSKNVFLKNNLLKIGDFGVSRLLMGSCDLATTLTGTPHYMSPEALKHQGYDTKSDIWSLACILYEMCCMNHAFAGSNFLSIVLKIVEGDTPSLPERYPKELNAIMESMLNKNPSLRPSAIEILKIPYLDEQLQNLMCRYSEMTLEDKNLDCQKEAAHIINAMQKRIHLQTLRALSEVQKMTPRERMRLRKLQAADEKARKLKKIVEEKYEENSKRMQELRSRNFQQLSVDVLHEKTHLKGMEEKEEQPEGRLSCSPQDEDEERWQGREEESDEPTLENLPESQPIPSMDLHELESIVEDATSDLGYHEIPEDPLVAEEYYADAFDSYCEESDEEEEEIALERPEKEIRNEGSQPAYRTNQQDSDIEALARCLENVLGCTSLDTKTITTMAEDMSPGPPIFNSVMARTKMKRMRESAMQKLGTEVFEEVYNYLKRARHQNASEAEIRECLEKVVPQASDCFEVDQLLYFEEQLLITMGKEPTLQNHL
# [14] = target: T4, Serine/threonine-protein kinase Nek11 (Homo sapiens); conditions: at 10 µM
# [15] = target: T5, Serine/threonine-protein kinase Nek2 (Homo sapiens) (UniProt P51955); conditions: at 1 µM
# T5 sequence (whole entry): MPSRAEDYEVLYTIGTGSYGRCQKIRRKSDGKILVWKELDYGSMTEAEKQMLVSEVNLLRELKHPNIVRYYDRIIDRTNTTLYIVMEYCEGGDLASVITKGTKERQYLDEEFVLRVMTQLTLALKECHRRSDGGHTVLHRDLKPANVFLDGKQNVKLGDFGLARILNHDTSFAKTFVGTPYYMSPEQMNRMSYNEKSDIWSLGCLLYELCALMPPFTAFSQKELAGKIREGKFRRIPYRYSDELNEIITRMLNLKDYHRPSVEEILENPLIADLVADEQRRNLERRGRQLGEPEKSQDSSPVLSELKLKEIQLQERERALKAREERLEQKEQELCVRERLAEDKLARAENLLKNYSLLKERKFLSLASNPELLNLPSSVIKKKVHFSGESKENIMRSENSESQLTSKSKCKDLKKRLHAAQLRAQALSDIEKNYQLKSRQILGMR
# [16] = target: T5, Serine/threonine-protein kinase Nek2 (Homo sapiens); conditions: at 10 µM
# [17] = target: T6, Serine/threonine-protein kinase Nek3 (Homo sapiens) (UniProt P51956); conditions: at 1 µM
# T6 sequence (whole entry): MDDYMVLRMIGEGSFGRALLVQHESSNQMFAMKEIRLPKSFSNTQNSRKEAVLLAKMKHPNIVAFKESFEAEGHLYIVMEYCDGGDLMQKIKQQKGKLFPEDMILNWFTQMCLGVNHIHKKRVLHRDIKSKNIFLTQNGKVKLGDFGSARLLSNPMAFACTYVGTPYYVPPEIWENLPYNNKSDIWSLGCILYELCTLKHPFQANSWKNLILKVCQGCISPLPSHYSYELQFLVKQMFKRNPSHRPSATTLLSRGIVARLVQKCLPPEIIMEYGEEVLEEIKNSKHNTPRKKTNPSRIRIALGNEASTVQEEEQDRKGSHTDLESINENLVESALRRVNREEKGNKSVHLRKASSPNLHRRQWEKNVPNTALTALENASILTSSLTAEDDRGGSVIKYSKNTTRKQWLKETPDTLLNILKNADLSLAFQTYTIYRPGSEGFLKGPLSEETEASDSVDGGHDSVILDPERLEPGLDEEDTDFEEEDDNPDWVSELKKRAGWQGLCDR
# [18] = target: T6, Serine/threonine-protein kinase Nek3 (Homo sapiens); conditions: at 10 µM
# [19] = target: Serine/threonine-protein kinase tousled-like 2 (Homo sapiens) (UniProt Q86UE8); conditions: at 1 µM
# [20] = target: Serine/threonine-protein kinase tousled-like 2 (Homo sapiens) (UniProt Q86UE8); conditions: at 10 µM
# Sequence of MAP kinase-interacting serine/threonine-protein kinase 2 (Homo sapiens) (Q9HBH9 whole entry, looked up): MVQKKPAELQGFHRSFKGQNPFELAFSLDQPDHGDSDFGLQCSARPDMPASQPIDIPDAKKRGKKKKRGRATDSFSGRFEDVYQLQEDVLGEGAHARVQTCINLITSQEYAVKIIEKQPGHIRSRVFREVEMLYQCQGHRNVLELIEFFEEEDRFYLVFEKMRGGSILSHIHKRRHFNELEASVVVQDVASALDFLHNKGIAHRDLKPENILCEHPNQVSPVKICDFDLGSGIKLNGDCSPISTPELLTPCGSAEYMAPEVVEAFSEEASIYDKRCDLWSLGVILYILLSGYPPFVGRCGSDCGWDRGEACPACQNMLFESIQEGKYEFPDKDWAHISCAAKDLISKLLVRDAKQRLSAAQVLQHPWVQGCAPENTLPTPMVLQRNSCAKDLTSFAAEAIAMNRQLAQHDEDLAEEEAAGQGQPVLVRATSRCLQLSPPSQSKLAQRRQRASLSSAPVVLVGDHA
# Sequence of Serine/threonine-protein kinase tousled-like 2 (Homo sapiens) (Q86UE8 whole entry, looked up): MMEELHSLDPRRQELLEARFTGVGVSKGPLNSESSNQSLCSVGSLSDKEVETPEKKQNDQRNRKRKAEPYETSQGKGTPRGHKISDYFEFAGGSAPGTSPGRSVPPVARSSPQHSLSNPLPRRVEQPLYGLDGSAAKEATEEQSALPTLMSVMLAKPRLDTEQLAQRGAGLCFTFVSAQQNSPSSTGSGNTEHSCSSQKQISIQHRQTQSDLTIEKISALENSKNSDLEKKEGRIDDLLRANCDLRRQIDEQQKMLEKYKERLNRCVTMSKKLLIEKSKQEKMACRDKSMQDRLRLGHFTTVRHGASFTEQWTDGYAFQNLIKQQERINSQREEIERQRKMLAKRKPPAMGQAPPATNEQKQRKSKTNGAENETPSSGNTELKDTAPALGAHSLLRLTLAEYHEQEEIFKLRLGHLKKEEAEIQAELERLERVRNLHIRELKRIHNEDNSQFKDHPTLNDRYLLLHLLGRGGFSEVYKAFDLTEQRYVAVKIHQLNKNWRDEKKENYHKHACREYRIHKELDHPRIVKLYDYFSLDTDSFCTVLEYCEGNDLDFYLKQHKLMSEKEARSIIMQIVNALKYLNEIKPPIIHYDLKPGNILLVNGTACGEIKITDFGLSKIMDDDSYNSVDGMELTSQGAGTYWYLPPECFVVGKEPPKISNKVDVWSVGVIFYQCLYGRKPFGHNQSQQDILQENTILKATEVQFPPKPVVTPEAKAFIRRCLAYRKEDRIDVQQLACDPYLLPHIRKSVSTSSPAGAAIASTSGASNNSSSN
# Sequence of Serine/threonine-protein kinase 24 (Homo sapiens) (Q9Y6E0 whole entry, looked up): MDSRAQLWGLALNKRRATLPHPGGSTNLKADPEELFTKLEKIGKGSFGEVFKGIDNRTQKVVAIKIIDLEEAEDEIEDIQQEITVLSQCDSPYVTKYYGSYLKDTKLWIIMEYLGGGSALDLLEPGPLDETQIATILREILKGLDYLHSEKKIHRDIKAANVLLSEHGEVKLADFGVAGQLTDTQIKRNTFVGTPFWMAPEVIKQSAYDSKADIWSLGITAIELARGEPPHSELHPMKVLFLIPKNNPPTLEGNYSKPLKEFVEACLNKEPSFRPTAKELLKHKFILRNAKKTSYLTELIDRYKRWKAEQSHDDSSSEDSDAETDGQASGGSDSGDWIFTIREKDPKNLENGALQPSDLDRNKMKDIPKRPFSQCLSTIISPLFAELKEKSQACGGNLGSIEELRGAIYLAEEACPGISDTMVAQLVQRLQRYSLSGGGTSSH
# Sequence of Hepatocyte growth factor receptor (Homo sapiens) (P08581 whole entry): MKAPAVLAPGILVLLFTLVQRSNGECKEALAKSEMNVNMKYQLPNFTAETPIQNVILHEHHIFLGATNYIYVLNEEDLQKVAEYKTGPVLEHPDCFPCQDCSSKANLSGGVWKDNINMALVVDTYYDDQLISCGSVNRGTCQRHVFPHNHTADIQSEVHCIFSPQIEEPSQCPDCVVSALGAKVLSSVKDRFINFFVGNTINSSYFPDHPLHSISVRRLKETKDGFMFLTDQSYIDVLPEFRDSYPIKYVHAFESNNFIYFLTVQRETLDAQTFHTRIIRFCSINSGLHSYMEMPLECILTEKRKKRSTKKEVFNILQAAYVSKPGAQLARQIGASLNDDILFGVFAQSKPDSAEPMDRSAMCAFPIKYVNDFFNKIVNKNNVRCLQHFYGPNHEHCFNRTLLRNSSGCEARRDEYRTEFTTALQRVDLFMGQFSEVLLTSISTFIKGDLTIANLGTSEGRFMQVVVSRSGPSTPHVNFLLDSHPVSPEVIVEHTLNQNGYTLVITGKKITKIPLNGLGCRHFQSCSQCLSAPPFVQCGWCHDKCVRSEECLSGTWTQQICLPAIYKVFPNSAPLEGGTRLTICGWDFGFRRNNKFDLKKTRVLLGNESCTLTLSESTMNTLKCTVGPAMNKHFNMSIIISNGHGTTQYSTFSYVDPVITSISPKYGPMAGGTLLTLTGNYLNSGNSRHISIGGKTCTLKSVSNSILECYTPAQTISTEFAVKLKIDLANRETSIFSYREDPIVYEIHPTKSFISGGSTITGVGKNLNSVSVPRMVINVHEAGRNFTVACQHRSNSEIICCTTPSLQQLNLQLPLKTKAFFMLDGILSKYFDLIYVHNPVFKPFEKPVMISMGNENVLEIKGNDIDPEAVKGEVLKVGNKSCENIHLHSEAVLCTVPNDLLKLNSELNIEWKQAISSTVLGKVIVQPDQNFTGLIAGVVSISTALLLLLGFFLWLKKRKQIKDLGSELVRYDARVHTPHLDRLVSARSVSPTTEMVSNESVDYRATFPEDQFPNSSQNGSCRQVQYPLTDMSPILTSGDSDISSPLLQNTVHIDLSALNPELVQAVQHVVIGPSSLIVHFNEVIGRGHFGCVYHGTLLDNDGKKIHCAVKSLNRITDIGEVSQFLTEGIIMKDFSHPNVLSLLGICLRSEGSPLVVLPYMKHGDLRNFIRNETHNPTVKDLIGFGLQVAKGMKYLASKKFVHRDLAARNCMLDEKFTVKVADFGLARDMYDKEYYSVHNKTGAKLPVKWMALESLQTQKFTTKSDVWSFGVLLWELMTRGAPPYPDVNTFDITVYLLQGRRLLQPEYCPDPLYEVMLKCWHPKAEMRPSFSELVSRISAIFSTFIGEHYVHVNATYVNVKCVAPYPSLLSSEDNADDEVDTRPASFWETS
Compound,residual activity [1],residual activity [2],residual activity [3],residual activity [4],residual activity [5],residual activity [6],residual activity [7],residual activity [8],residual activity [9],residual activity [10],residual activity [11],residual activity [12],residual activity [13],residual activity [14],residual activity [15],residual activity [16],residual activity [17],residual activity [18],residual activity [19],residual activity [20]
COc1ccc(C(=O)Nc2sc3c(c2C(N)=O)CCCC3)cc1OC,105%,91%,68%,65%,107%,86%,120%,110%,99%,82%,92%,84%,77%,96%,80%,103%,110%,72%,95%,87%
O=C1Nc2ccc(Br)cc2/C1=C\c1cc2c([nH]1)CCCC2,46%,61%,,77%,68%,45%,104%,144%,108%,102%,61%,50%,,,,101%,102%,97%,107%,
N#CC(C#N)=C(N)/C(C#N)=C/c1ccc(O)cc1,,,71%,67%,,,,138%,,50%,,82%,75%,97%,91%,100%,,,100%,95%
CC#CC(=O)Nc1cc2c(Nc3ccc(F)c(Cl)c3)ncnc2cn1,103%,94%,71%,75%,107%,94%,111%,84%,101%,90%,100%,84%,70%,99%,73%,95%,107%,84%,102%,87%
CN(C)CCCn1cc(C2=C(c3c[nH]c4ccccc34)C(=O)NC2=O)c2ccccc21,73%,17%,27%,7%,60%,11%,,58%,,,134%,74%,72%,59%,,105%,,90%,21%,2%
COc1cc2ncc(-c3ccccc3)nc2cc1OC,,100%,65%,71%,,62%,92%,68%,,,,,87%,,94%,100%,125%,85%,,
O=C(O)c1ccc2c3c1cccc3c(=O)n1c3ccccc3nc21,103%,81%,97%,67%,80%,28%,130%,73%,67%,23%,105%,94%,80%,93%,123%,102%,93%,97%,104%,97%
Ic1cccc(CSc2nnc(-c3ccncc3)o2)c1,39%,15%,50%,43%,69%,48%,126%,100%,91%,89%,74%,59%,103%,102%,88%,89%,84%,84%,83%,83%
